KB-3-1 tox = KB-3-1 parental cell cytotoxicity | KB-3-1 viability, CellTiter-Glo ATP luminescence, 72 h | Potency, µM (highest dose often 46.1 µM), actives largely listed as cytotoxic | 400,000 tested, 1.4% active; further: on the % scale 0 is the no-effect control and ±100 the full control effect; nearly all actives have a fitted effect of over 60% in size
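Viability of parental KB-3-1 cells, measured by CellTiter-Glo luminescence, followed a 72 h incubation at 37 °C with pinned compounds in phenol-red-free DMEM containing 10% FBS.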
HT1080 IDH1KD tx = toxicity to HT-1080 IDH1 knockdown cells (counter line). AID 686971. Potency, µM (highest dose often 46.1 µM), for the others: top-dose activity, negative = toxicity, most hits filed as cytotoxic. 360,000 tested, 2% active. HT-1080 IDH1 knockdown viability, ATP luminescence, 48 h;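 further: 0% = DMSO wells and -100% = cell-free medium wells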
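Using the IDH1-knockdown HT-1080 line run in the same batch and compound series as the NT line, viability after 48 h at 37 °C was determined by CellTiter-Glo luminescence and expressed as % activity.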
HT1080-NT tox = kills 2HG-producing HT-1080-NT fibrosarcoma cells; HT-1080-NT fibrosarcoma viability, CellTiter-Glo ATP luminescence, 48 h; Potency, µM (titrated, usually from 46.1 µM), for inactives: at the highest dose activity, negative = less viability, most hits filed as cytotoxic; 360,000 tested, 1.6% active; AID 686970;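 further: NT is the 2HG producing partner of a matched IDH1 knockdown line; 0% = DMSO-treated cells and -100% = media-only wells without cells; nearly all actives have a fitted effect of over 55% in size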
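Toxicity toward the 2HG-producing NT line was scored as %Activity, normalised to DMSO and no-cell wells, from CellTiter-Glo luminescence after 48 hours' treatment.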
SW480 rereplic = inducers of DNA re-replication in SW480 colon cancer cells. SW480 DNA re-replication, Hoechst DNA content imaging, 48 h. Potency, µM (titrated, usually from 46.1 µM), for inactives: at the top dose re-replication activation, usual class: activators. 340,000 tested, 1.8% active; further: % of control where 0% means no effect; nearly all actives have a fitted effect of over 55% in size
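Hoechst fluorescence of nuclei (405 nm excitation, 500-530 nm emission) measured by plate-scanning imager after 48 hr compound exposure at 37 C; re-replication scored as increased number of nuclei with elevated intensity.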
KB-V1 cytotox = KB-V1 MDR subline cytotoxicity. KB-V1 MDR cells viability, CellTiter-Glo, 72 h. 400,000 tested, 3.4% active. Potency, µM (highest dose often 46.1 µM), usual class: cytotoxic. AID 1347076; further: on the % scale 0 is the no-effect control and ±100 the full control effect; nearly all actives have a fitted effect of over 60% in size
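KB-V1 cells (P-gp-expressing MDR subline of KB-3-1) in phenol-red-free DMEM with 10% FBS were exposed to library compounds over a concentration series for 72 h at 37 degrees C. Viability read by CellTiter-Glo luminescence; concentration-effect curves fitted after normalization.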
MCF10A rereplic = inducers of DNA re-replication in MCF 10A breast cells; 350,000 tested, 2.9% active; MCF 10A DNA re-replication, Hoechst nuclear intensity, 48 h; Potency, µM (titrated, usually from 46.1 µM), for the others: at the top dose activity, positive = re-replication, usual class: activators; further: % of control where 0% means no effect; nearly all actives have a fitted effect of over 50% in size
Numbers without * were called inactive; [ ] = dose if it differs, or a comment. A selection: hits, their analogues and other compounds. The true share with any hit is near 8%. The call rests on the fitted dose curve; in most records, active means well fitted curve in the direction sought with a large enough effect; inconclusive means small, poorly fitted or top-dose-only effect, or another doubt; inactive means no such curve, though single readings can be large; an effect the other way counts as inactive or inconclusive. Potency means the concentration at half of the fitted maximal effect.

`CCCCc1c(-c2ccccc2OC)ncn1CCc1ccccc1` gave KB-3-1 tox inconclusive, HT1080 IDH1KD tx 21µM*, HT1080-NT tox 18µM* and KB-V1 cytotox 12µM*.
O=C(c1cc([N+](=O)[O-])ccc1Cl)N1c2ccccc2Sc2ccccc21 was read as KB-3-1 tox inactive, HT1080 IDH1KD tx -24%, HT1080-NT tox -15%, SW480 rereplic inconclusive, KB-V1 cytotox inactive and MCF10A rereplic 18µM*.
Screening CCCN1C(=O)c2[nH]nc(-c3cc(Cl)c(C)cc3O)c2C1c1ccc(O)c(OC)c1 (stereo not drawn) returned KB-3-1 tox inactive, HT1080 IDH1KD tx 16µM*, HT1080-NT tox inconclusive, SW480 rereplic 2%, KB-V1 cytotox inactive and MCF10A rereplic 4%.
For COc1ccc(CC(=O)NCCc2sc(-c3ccc(Cl)cc3)nc2C)cc1OC the results were KB-3-1 tox inactive and KB-V1 cytotox inactive.
For COC(=O)Nc1ccc(S(=O)(=O)N2CCCCC2)cc1 the results were KB-3-1 tox inconclusive, HT1080 IDH1KD tx -24%, HT1080-NT tox -25%, SW480 rereplic -3%, KB-V1 cytotox 8.2µM* and MCF10A rereplic 7%.
CC(=O)c1cccc(NC(=O)Nc2sc3nc4n(c(=O)c3c2C)CCC(C)CC4)c1 (stereo not drawn) was read as KB-3-1 tox inactive and KB-V1 cytotox inconclusive.
Screening CCOc1cc(CNCCc2ccc(S(N)(=O)=O)cc2)ccc1OCc1ccccc1 returned KB-3-1 tox inconclusive, HT1080 IDH1KD tx inconclusive, HT1080-NT tox inconclusive, SW480 rereplic inconclusive, KB-V1 cytotox inconclusive and MCF10A rereplic 21µM*.
`Cc1ccc(-n2c(N)c(-c3nc4ccccc4n3C)sc2=S)cc1` gave KB-3-1 tox inactive, HT1080 IDH1KD tx -23%, HT1080-NT tox -27%, SW480 rereplic -2%, KB-V1 cytotox inactive and MCF10A rereplic 16%.
Screening COc1ccc(-c2nc3c4ccccc4ccn3c2CN2CCOCC2)cc1OC returned KB-3-1 tox inactive, HT1080 IDH1KD tx 6%, HT1080-NT tox -14%, SW480 rereplic -16%, KB-V1 cytotox 16µM* and MCF10A rereplic inconclusive.
COc1ccc(-c2nc(SCCOc3cc(C)ccc3C(C)C)n3[nH]c(=O)cc3n2)cc1 was read as KB-3-1 tox inactive and KB-V1 cytotox inactive.
For COc1ccc(-c2ccc(CCC(=O)O)n2CC(C)C)cc1 the results were KB-3-1 tox inconclusive, HT1080 IDH1KD tx inconclusive, HT1080-NT tox inconclusive, SW480 rereplic 9.2µM*, KB-V1 cytotox inactive and MCF10A rereplic inconclusive.
O=C(NCCc1csc(-c2cccnc2)n1)c1cccs1 was read as KB-3-1 tox inactive, HT1080 IDH1KD tx 9%, HT1080-NT tox 8%, SW480 rereplic -19%, KB-V1 cytotox inactive and MCF10A rereplic 4%.
Screening COc1ccccc1Cn1c(/C=C/c2ccccc2)nc2ccccc21 returned KB-3-1 tox 16µM*, HT1080 IDH1KD tx -21%, HT1080-NT tox -17%, SW480 rereplic inconclusive, KB-V1 cytotox 5.2µM* and MCF10A rereplic inconclusive.
For Cc1ccc(-n2c(C)cc(C(=O)COc3cccnc3[N+](=O)[O-])c2C)cc1 the results were KB-3-1 tox inactive, HT1080 IDH1KD tx -1%, HT1080-NT tox -17%, SW480 rereplic inconclusive, KB-V1 cytotox inactive and MCF10A rereplic 21µM*.
`COc1ccc(CN(C(=O)c2oc3ccccc3c2C)C2CCS(=O)(=O)C2)cc1OC` (stereo not drawn) gave KB-3-1 tox inactive, HT1080 IDH1KD tx -17%, HT1080-NT tox -10%, SW480 rereplic -5%, KB-V1 cytotox inactive and MCF10A rereplic 13%.
`CCSc1cc(C)nc2c(-c3ccccc3)c(C)nn12` gave KB-3-1 tox inactive, HT1080 IDH1KD tx 8%, HT1080-NT tox 2%, SW480 rereplic -3%, KB-V1 cytotox inactive and MCF10A rereplic 20%.
O=C(NCCN1C(=O)S/C(=C\c2ccc(Cl)cc2Cl)C1=O)C1=COCCO1 was read as KB-3-1 tox inconclusive, HT1080 IDH1KD tx inconclusive, HT1080-NT tox inconclusive, SW480 rereplic inconclusive, KB-V1 cytotox inconclusive and MCF10A rereplic 13µM*.
For Cc1ccc(NC(=O)Cn2c(=O)n(-c3ccccc3)c(=O)c3ccc(C(=O)NCc4ccc5c(c4)OCO5)cc32)c(C)c1 the results were KB-3-1 tox inactive and KB-V1 cytotox inconclusive.
O=[N+]([O-])c1ccc(N/N=C/c2c[nH]c3ccccc23)c(S(=O)(=O)Nc2ccc(Cl)cc2)c1 was read as KB-3-1 tox inconclusive, HT1080 IDH1KD tx -23%, HT1080-NT tox -2%, SW480 rereplic 21µM*, KB-V1 cytotox inconclusive and MCF10A rereplic inconclusive.
For Cc1ccc(-n2c(SCc3ccc(C#N)cc3)nnc2-c2ccccn2)cc1 the results were KB-3-1 tox inactive, HT1080 IDH1KD tx 4%, HT1080-NT tox 8%, SW480 rereplic -17%, KB-V1 cytotox inactive and MCF10A rereplic 2%.
For CC(C)Cn1c(CN(C)Cc2ccccc2)nc2c1c(=O)n(C)c(=O)n2C the results were KB-3-1 tox inactive, HT1080 IDH1KD tx -5%, HT1080-NT tox -1%, SW480 rereplic 0%, KB-V1 cytotox inactive and MCF10A rereplic 13%.
`COc1cc(NC(=O)c2cnc(NCc3ccccc3)nc2C)cc(OC)c1OC` gave KB-3-1 tox inconclusive, HT1080 IDH1KD tx inconclusive, HT1080-NT tox inconclusive, SW480 rereplic 17%, KB-V1 cytotox 10µM* and MCF10A rereplic 11%.
For O=c1[nH]cnc2c1sc1nc3c(c(-c4ccc(Cl)cc4)c12)CCC3 the results were KB-3-1 tox inactive, HT1080 IDH1KD tx 2%, HT1080-NT tox 0%, SW480 rereplic -7%, KB-V1 cytotox inconclusive and MCF10A rereplic -8%.
`COCCN(Cc1nnc(-c2cccs2)o1)C(=O)c1cccc(S(=O)(=O)N2CCOCC2)c1` gave KB-3-1 tox inactive, HT1080 IDH1KD tx 12%, HT1080-NT tox 4%, SW480 rereplic -13%, KB-V1 cytotox inactive and MCF10A rereplic -17%.
O=C(Nc1ccc(Oc2ccccc2)cc1)C1CCCN(c2ncccn2)C1 (stereo not drawn) was read as KB-3-1 tox inactive, HT1080 IDH1KD tx 4%, HT1080-NT tox 0%, SW480 rereplic 3%, KB-V1 cytotox 5.8µM* and MCF10A rereplic inconclusive.
For CC(=O)N1N=C(c2ccccc2)CC1c1ccc2c(c1)OCO2 (stereo not drawn) the results were KB-3-1 tox inactive, HT1080 IDH1KD tx 3%, HT1080-NT tox 1%, SW480 rereplic -12%, KB-V1 cytotox inactive and MCF10A rereplic -5%.
`CCOc1ccccc1Nc1cc(C)nc2ccc(C)cc12` gave KB-3-1 tox inconclusive, HT1080 IDH1KD tx inconclusive, HT1080-NT tox inconclusive, SW480 rereplic -3%, KB-V1 cytotox 12µM* and MCF10A rereplic inconclusive.
Screening O=C1c2ccccc2NC(c2cccc(F)c2)N1Cc1ccco1 (stereo not drawn) returned KB-3-1 tox inactive, HT1080 IDH1KD tx inconclusive, HT1080-NT tox -26%, SW480 rereplic -2%, KB-V1 cytotox inactive and MCF10A rereplic inconclusive.

Screening results: PubChem, National Center for Advancing Translational Sciences (NCATS)
